Assay results published in the supplement of paper PMC10849652.
The full data set covers some 7,900 targets. This sample favours those with a hit. About 0.6% of all pairs of compound and target were hits. Values without a mark were called inactive.

Assays:
Test in all cases: log2 fold change, soluble protein after heating vs DMSO (PISA); higher = thermal stabilisation; K562 cells, 10 uM, 30 min; active = over 0.2 and 3.5 SD of the protein, either way, in both replicates (recomputed)
IRAK-1-4 Inhibitor I = compound: C1COCCN1CCN2C3=CC=CC=C3N=C2NC(=O)C4=CC(=CC=C4)[N+](=O)[O-] [IRAK-1-4 Inhibitor I]
Outline: (§1)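 Soluble protein was quantified by TMTpro 16plex LC-MS/MS after channel sums were equalised. It was obtained as the supernatant after 21,000xg for 90 min from pooled aliquots of K562 cells (2×10^6 cells/mL, 10 μM compound, 30 min) heated for 3 min across 48°C-58°C and extracted in PBS with 0.5% NP-40 at 4°C. Thermal stability values are relative to control samples and come from duplicates. They are given as log2 fold changes.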

ibrutinib = compound: C=CC(=O)N1CCC[C@@H](n2nc(-c3ccc(Oc4ccccc4)cc3)c3c(N)ncnc32)C1 [ibrutinib]
Outline: as §1

[1] = compound: CC(=O)c1cnc2ccc(-c3cc(Cl)c(O)c(Cl)c3)nc2c1N[C@H]1CC[C@H](CN(C)C)CC1
Outline: as §1

ralimetinib = compound: CC(C)(C)Cn1c(N)nc2ccc(-c3[nH]c(C(C)(C)C)nc3-c3ccc(F)cc3)nc21 [ralimetinib]
Outline: as §1

[2] = compound: CC(C)(O)CC(=O)NCCn1ccc2ncnc(Nc3ccc(Oc4cccc(C(F)(F)F)c4)c(Cl)c3)c21
Outline: as §1

[3] = compound: CC(C)C1=C2N=C(C=C(N2N=C1)NCC3=CC=CC=C3)NCCCCCCN
Outline: as §1

[4] = compound: CC(C)C[C@@H](C=O)NC(=O)[C@H](CC(C)C)NC(=O)[C@H](CC(C)C)NC(=O)OCc1ccccc1
Outline: as §1

pinometostat = compound: CC(C)N(C[C@H]1O[C@@H](n2cnc3c(N)ncnc32)[C@H](O)[C@@H]1O)[C@H]1C[C@@H](CCc2nc3cc(C(C)(C)C)ccc3[nH]2)C1 [pinometostat]
Outline: as §1

[5] = compound: CC1=C(C(CC(=O)N1)C2=CC=C(C=C2)C(F)(F)F)C(=O)NC3=C(C=C4C(=C3)C=NN4)F
Outline: as §1

[6] = compound: CC1=C(C2=C(C=C1)C(=O)C3=CC=CC=C3N2CCCN)C
Outline: as §1

[7] = compound: CC1=C(C=C(C=C1)NC(=O)C2=CC(=CC=C2)C(C)(C)C#N)NC3=CC4=C(C=C3)N=CN(C4=O)C
Outline: as §1

[8] = compound: CC1=C(C=C(C=C1)NC(=O)C2=CC(=CC=C2)N(C)C)NC(=O)C3=CC=C(C=C3)O
Outline: as §1

[9] = compound: CC1=CC=C(C=C1)SC2=C3C=C(SC3=CN=C2)C(=O)N
Outline: as §1

[10] = compound: CC1=NC(=CC=C1)C2=C(N=C(N2)C(C)(C)C)C3=CC4=NC=CN=C4C=C3
Outline: as §1

Nexturastat A = compound: CCCCN(Cc1ccc(C(=O)NO)cc1)C(=O)Nc1ccccc1 [Nexturastat A]
Outline: as §1

vemurafenib = compound: CCCS(=O)(=O)Nc1ccc(F)c(C(=O)c2c[nH]c3ncc(-c4ccc(Cl)cc4)cc23)c1F [vemurafenib]
Outline: as §1

[11] = compound: CCCS(=O)(=O)Nc1ccc(F)c(C(=O)c2c[nH]c3ncc(Cl)cc23)c1F
Outline: as §1

[12] = compound: CCCc1cc(C)[nH]c(=O)c1CNC(=O)c1cc(-c2ccnc(N3CCN(C)CC3)c2)cc2c1cnn2C(C)C
Outline: as §1

givinostat = compound: CCN(CC)Cc1ccc2cc(COC(=O)Nc3ccc(C(=O)NO)cc3)ccc2c1 [givinostat]
Outline: as §1

barasertib = compound: CCN(CCCOc1ccc2c(Nc3cc(CC(=O)Nc4cccc(F)c4)[nH]n3)ncnc2c1)CCOP(=O)(O)O [barasertib]
Outline: as §1

Chain of UniProt Q86VS8 (Q86VS8 whole entry, looked up): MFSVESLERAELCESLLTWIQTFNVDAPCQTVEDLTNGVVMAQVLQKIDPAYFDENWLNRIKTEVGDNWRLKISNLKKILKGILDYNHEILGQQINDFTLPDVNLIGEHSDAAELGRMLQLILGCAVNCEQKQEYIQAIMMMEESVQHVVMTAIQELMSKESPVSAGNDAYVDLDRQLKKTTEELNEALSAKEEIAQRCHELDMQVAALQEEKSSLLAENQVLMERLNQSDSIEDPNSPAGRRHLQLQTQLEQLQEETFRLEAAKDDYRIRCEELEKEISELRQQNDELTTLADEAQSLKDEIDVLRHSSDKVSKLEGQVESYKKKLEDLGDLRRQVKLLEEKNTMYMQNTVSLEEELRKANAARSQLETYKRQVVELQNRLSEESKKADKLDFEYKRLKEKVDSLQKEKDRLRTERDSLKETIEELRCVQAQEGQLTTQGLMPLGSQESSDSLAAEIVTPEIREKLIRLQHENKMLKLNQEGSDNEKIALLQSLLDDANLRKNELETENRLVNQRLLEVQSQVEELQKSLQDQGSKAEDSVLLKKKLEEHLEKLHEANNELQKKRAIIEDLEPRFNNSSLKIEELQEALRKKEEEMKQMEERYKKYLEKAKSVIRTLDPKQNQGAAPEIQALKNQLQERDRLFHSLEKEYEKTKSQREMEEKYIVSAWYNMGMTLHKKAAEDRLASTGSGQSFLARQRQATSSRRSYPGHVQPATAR
Chain of UniProt P63218 (P63218 whole entry, looked up): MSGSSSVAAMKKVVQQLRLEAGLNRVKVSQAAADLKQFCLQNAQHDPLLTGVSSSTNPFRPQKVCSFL
Chain of UniProt P52655 (P52655 whole entry, looked up): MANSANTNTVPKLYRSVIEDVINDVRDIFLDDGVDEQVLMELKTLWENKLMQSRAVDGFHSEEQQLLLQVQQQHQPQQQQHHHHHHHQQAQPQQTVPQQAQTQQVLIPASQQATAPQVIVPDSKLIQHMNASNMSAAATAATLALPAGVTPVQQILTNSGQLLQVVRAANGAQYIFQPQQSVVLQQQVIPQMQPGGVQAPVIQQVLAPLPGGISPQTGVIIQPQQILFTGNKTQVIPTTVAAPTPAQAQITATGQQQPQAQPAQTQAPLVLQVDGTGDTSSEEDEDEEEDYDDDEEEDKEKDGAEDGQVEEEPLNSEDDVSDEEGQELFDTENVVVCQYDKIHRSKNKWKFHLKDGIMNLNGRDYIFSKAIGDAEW
Chain of UniProt P06865 (P06865 whole entry, looked up): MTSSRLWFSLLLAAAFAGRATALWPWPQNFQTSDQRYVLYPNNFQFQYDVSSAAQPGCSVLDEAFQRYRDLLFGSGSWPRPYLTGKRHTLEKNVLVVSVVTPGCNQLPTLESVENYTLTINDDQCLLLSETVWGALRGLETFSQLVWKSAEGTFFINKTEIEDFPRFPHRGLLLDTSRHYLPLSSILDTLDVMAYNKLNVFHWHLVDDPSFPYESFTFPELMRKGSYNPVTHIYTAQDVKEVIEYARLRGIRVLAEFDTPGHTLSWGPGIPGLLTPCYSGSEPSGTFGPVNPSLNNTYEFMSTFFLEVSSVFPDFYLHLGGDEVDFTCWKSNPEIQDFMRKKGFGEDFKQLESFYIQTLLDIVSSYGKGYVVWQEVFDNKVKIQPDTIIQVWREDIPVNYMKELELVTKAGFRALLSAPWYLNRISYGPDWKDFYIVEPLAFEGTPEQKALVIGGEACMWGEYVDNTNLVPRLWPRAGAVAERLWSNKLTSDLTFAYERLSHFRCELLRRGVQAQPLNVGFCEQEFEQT
Chain of UniProt P04035 (P04035 whole entry, looked up): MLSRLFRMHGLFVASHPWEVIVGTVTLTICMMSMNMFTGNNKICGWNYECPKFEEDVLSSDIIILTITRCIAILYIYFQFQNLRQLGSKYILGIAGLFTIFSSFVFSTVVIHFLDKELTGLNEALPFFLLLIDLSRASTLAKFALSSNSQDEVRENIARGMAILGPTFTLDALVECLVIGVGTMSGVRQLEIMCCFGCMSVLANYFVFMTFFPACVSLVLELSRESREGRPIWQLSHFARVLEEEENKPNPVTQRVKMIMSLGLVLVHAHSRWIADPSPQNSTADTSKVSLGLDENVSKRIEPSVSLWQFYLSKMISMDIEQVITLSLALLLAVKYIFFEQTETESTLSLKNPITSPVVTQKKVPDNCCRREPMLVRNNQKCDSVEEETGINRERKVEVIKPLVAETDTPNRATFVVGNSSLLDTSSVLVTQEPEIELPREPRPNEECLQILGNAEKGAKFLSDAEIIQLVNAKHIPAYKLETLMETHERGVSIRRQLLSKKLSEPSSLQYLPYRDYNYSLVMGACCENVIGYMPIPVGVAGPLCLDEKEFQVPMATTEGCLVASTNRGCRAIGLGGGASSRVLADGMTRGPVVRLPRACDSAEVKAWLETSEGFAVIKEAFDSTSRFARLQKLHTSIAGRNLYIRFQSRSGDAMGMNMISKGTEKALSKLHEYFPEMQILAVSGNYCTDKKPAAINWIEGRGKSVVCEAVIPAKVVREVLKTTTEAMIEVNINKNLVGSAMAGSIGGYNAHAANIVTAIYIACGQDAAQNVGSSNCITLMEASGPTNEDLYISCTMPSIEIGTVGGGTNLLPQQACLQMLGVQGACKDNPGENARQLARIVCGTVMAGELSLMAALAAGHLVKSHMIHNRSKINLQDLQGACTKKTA
Chain of UniProt P78417 (P78417 whole entry, looked up): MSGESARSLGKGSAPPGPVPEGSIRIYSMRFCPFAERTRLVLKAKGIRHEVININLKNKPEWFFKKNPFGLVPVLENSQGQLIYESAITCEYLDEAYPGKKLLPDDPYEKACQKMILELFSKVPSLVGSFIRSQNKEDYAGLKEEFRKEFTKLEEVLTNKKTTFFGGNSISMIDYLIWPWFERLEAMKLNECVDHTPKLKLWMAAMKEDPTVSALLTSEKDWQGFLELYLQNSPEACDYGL
Chain of UniProt Q7Z4H3 (Q7Z4H3 whole entry, looked up): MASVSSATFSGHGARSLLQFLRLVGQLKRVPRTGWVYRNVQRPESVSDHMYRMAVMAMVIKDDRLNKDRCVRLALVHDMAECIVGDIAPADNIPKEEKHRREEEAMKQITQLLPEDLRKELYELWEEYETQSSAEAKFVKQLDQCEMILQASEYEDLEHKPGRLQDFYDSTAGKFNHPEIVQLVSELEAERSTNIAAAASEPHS
Chain of UniProt Q9Y680 (Q9Y680 whole entry, looked up): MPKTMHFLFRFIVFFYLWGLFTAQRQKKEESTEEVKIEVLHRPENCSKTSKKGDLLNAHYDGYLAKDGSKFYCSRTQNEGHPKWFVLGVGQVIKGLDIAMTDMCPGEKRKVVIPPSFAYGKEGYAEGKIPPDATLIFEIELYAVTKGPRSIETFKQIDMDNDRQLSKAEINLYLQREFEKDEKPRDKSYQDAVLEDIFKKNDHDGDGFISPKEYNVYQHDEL
Chain of UniProt P50213 (P50213 whole entry, looked up): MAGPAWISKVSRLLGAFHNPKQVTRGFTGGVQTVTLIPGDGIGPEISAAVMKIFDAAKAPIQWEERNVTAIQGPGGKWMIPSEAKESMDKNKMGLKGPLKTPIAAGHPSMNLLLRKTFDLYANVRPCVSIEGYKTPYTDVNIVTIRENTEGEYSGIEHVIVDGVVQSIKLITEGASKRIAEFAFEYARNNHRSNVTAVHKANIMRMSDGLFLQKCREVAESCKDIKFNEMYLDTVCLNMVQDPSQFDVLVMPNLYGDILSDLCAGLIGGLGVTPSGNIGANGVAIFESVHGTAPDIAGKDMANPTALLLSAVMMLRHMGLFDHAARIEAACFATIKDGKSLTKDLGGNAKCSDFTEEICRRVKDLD
Chain of UniProt P23434 (P23434 whole entry, looked up): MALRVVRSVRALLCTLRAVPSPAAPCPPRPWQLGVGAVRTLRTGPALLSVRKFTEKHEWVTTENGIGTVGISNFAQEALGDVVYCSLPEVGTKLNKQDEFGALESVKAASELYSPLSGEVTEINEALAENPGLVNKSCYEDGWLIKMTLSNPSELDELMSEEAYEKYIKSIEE
Chain of UniProt P09211 (P09211 whole entry, looked up): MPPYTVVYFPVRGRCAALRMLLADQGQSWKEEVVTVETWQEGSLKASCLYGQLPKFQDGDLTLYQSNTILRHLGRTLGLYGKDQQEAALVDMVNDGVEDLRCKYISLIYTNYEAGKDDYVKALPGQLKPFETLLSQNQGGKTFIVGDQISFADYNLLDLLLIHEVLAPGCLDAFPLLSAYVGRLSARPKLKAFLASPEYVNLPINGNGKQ
Chain of UniProt P29084 (P29084 whole entry, looked up): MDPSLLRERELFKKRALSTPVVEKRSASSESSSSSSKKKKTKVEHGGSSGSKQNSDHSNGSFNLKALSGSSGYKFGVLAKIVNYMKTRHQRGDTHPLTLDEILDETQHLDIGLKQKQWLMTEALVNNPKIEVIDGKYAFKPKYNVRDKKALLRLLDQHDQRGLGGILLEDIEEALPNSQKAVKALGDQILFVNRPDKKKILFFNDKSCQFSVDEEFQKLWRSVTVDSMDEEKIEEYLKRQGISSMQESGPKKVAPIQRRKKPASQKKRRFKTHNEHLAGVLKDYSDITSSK
Chain of UniProt Q13889 (Q13889 whole entry, looked up): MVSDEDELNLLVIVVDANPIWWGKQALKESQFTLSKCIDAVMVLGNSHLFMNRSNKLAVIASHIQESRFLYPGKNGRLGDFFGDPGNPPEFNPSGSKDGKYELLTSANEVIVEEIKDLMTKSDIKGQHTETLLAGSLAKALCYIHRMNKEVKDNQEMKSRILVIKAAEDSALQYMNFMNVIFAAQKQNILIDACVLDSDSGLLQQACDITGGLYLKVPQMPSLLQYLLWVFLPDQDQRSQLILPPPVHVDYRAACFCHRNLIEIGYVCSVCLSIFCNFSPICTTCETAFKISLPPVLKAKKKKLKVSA

Row | Target | log2 fold change (IRAK-1-4 Inhibitor I) | log2 fold change (ibrutinib) | log2 fold change [1] | log2 fold change (ralimetinib) | log2 fold change [2] | log2 fold change [3] | log2 fold change [4] | log2 fold change (pinometostat) | log2 fold change [5] | log2 fold change [6] | log2 fold change [7] | log2 fold change [8] | log2 fold change [9] | log2 fold change [10] | log2 fold change (Nexturastat A) | log2 fold change (vemurafenib) | log2 fold change [11] | log2 fold change [12] | log2 fold change (givinostat) | log2 fold change (barasertib)
1 | GTF2H3 (UniProt Q13889) | -0.06 | 0.056 | 0.063 | 0.049 | 0.006 | 0.011 | 0 | 0.06 | -0.074 | 0.02 | -0.094 | -0.008 | -0.024 | 0 | 0.016 | -0.081 | -0.021 | -0.112 | 0.068 | -0.042
2 | GCSH (UniProt P23434) | 0.027 | -0.002 | 0.011 | -0.026 | -0.031 | -0.025 | -0.049 | -0.021 | 0.029 | 0.03 | -0.024 | 0.047 | 0.279 | 0.006 | -0.06 | 0.079 | -0.021 | -0.139 | 0 | -0.095
3 | HDDC2 (UniProt Q7Z4H3) | 0.04 | 0 | 0.052 | 0.085 | 0.003 | 0.074 | 0 | -0.076 | -0.006 | -0.007 | 0.009 | -0.03 | 0.014 | 0.029 | -0.139 | 0.004 | 0.034 | -0.018 | -0.067 | -0.022
4 | IDH3A (UniProt P50213) | 0.033 | 0.021 | -0.008 | -0.085 | -0.044 | 0.034 | 0 | -0.029 | 0.008 | 0.015 | -0.029 | -0.003 | 0.031 | 0.015 | -0.084 | 0.009 | -0.009 | -0.014 | -0.06 | -0.006
5 | GALNT11 (UniProt Q8NCW6) | -0.008 | -0.088 | -0.022 | 0.065 | 0.018 | 0.015 | 0.038 | 0.045 | 0.002 | 0.039 | 0.011 | 0.049 | -0.024 | -0.041 | -0.032 | 0.009 | -0.035 | -0.002 | 0.027 | 0.118
6 | GNG5 (UniProt P63218) | -0.022 | 0.039 | 0.047 | 0.072 | -0.084 | 0.109 | -0.065 | -0.072 | -0.071 | 0.002 | 0.147 | -0.17 | -0.02 | 0.074 | 0.068 | 0.038 | 0.004 | 0.022 | -0.063 | -0.064
7 | GTF2A1 (UniProt P52655) | 0.068 | 0.03 | 0.013 | -0.142 | -0.106 | 0.022 | -0.06 | 0.035 | 0.014 | -0.415 (active) | -0.086 | -0.05 | -0.023 | -0.006 | 0.077 | 0.005 | -0.057 | -0.011 | -0.01 | 0.021
8 | FARS2 (UniProt O95363) | 0 | -0.038 | -0.05 | -0.004 | -0.028 | -0.182 | -0.001 | 0.002 | -0.003 | -0.018 | 0.012 | -0.015 | -0.032 | 0.078 | 0.044 | 0.032 | 0.01 | -0.087 | -0.019 | 0.035
9 | HMGCR isoform 3 (UniProt P04035) | 0.037 | -0.001 | 0.022 | -0.005 | -0.023 | 0.029 | 0.383 (active) | 0.014 | 0.011 | -0.044 | 0.131 | -0.046 | 0.061 | -0.115 | 0.074 | -0.002 | -0.04 | -0.043 | 0.034 | 0.027
10 | HOOK3 (UniProt Q86VS8) | 0.003 | -0.057 | -0.018 | 0.033 | -0.109 | -0.138 | 0.056 | 0.024 | 0.008 | 0.02 | -0.024 | -0.023 | -0.014 | -0.039 | 0.034 | -0.014 | -0.001 | -0.026 | 0.091 | 0.008
11 | HIST2H3A (UniProt Q71DI3) | -0.269 | 0.081 | -0.012 | 0.292 | -0.021 | -0.225 | 0.18 | 0.29 | 0.002 | 0.727 | -0.1 | -0.004 | -0.119 | -0.056 | 0.921 (active) | -0.203 | 0.592 | 0.037 | 0.321 | -0.148
12 | GTF2E2 (UniProt P29084) | -0.041 | -0.008 | -0.104 | -0.012 | -0.033 | -0.137 | 0.075 | 0.056 | 0.001 | 0.056 | 0.045 | -0.068 | -0.01 | 0.02 | 0.082 | 0.057 | -0.039 | 0.055 | 0.059 | 0.035
13 | FKBP7 (UniProt Q9Y680) | 0.018 | 0.033 | -0.031 | -0.033 | 0.017 | 0.055 | -0.005 | -0.059 | -0.029 | -0.022 | -0.052 | 0.001 | -0.034 | -0.074 | 0.002 | -0.031 | -0.097 | -0.025 | 0.002 | 0.044
14 | HEXA (UniProt P06865) | 0.013 | 0.004 | 0.018 | -0.062 | 0.024 | -0.179 | 0.032 | -0.043 | -0.003 | -0.05 | -0.046 | 0.022 | -0.019 | 0.004 | -0.035 | -0.006 | -0.023 | -0.023 | -0.018 | -0.001
15 | GSTP1 (UniProt P09211) | 0.12 | -0.038 | -0.074 | -0.021 | -0.015 | 0.016 | -0.023 | -0.026 | -0.004 | 0.03 | 0.006 | -0.003 | 0.008 | 0.008 | -0.108 | 0.022 | -0.006 | -0.1 | -0.019 | 0.023
16 | GSTO1 (UniProt P78417) | 0.073 | -0.029 | 0.006 | 0.021 | -0.029 | 0.066 | -0.045 | -0.047 | 0.021 | 0.021 | -0.031 | 0.002 | 0.03 | 0.03 | -0.121 | 0.02 | 0.017 | 0.15 | -0.043 | 0.016
